Laboratory results: PubChem BioAssay (NCATS)
Results filed as inconclusive are left out. Activity calls are given as the source filed them. The call rests on the fitted dose curve; in most records, active means well fitted cell-killing curve with a large enough effect; inconclusive means small, poorly fitted or top-dose-only effect, or effect the other way; inactive means flat fitted curve, though single readings scatter.

Experiments:
Test in all cases: Primary qHTS to identify gynecologic anti-cancer compounds using libraries of approved drugs and bioactive compounds (AID 1345084); further: nearly all actives have a fitted effect of over 55% in size
Settings in all cases: Gynecologic cancer cell panel viability, ATPlite luminescence, 48 h; series mostly up to 57.5 µM
[1] = system: SKOV3
In short: (§1)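 Cells, 1,000 per well, plated 16 h, then exposed 48 h at 37 C to compounds. Viability by ATPlite luminescence after 15 min at room temperature.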

[2] = system: Tov-21-G
In short: as §1

[3] = system: Tov112D
In short: as §1

Measured: Potency

CCCC1=CC2=C(CO1)C(=O)C(C)(O)C(OC(=O)c1c(C)cc(OC)cc1O)C2 (stereo not given)
inactive: all assays above

C=C1[C@@H]2CC[C@@]3(C)[C@H](c4ccoc4)OC(=O)C[C@]13O[C@H]1CC(=O)C(C)(C)[C@H](C(O)C(=O)OC)[C@]12C (stereo not given in full)
inactive: all assays above

CCOc1nc2c(N)ncnc2n1CC
inactive: all assays above

O=C(O)Cc1cn([C@@H]2OC[C@@H](O[C@@H]3O[C@H](CO)[C@@H](O)[C@H](O)[C@H]3O)[C@H](O)[C@H]2O[C@@H]2O[C@H](CO)[C@@H](O)[C@H](O)[C@H]2O)c2ccccc12
inactive: all assays above

CC(C)(OC1OC(CO)C(O)C(O)C1O)C1CCC(O)(CO)C2CC(=O)C(C)(O)C2C1 (stereo not given)
inactive: all assays above

C=CC1(C)CC=C2C(CCC3C(C)(C(=O)O)CCCC23C)C1 (stereo not given)
inactive: all assays above

C/C=C/C=C/C(=O)OC1CC/C=C/C(O)C(O)C(CCC)OC1=O (stereo not given)
inactive: all assays above

O=C(O)Cc1cn([C@@H]2O[C@H](CO)[C@@H](O)[C@H](O)[C@H]2O[C@@H]2O[C@H](CO)[C@@H](O)[C@H](O)[C@H]2O)c2ccccc12
inactive: all assays above

CC(=O)c1c(C)cccc1O[C@@H]1O[C@H](CO)[C@@H](O)[C@H](O)[C@H]1O
inactive: all assays above

C=CCC1=C[C@]2(OC)[C@H](C)[C@@H](c3ccc(OC)c(OC)c3)O[C@]2(OC)CC1=O
inactive: all assays above
